This is an account of results in PubChem BioAssay.

Molecules are shown by their SMILES.

The assay can be described thus: MRP1 drug-resistance reversers in H69AR cells – cell-based, doxorubicin co-treatment, pilot screen (AID 601). The conditions noted are these: H69AR cells, CellTiter-Glo, 72 h; compound alone cytotoxicity; at 10 µM.
Regarding `O=C1c2ccccc2C(=O)N1Cc1nc2ccccc2c(=O)n1CCN1CCOCC1`, the viability came out at 88.8%.
`Nc1c(C(=O)NCCc2ccccc2)nnn1Cc1ccccc1`: the viability was found to be 95.8%.
In the case of `CC1/C(=N/O)C(CN(C)C)C2CC1C2(C)C` (stereo not given), the viability amounted to 108%.
To `Nc1cc(-c2ccccc2)ccc1O` belongs 73%.
Take `CCOC(=O)c1c(C)[nH]c(C=Nc2ccccc2)c1O`: the viability turned out to be 101%.
Take `O=C(COc1nnc2ccccn12)N1CCN(S(=O)(=O)c2ccccc2)CC1`: the viability was found to be 97.2%.
As to `O=C(Nc1ccc2nc(-c3cccs3)[nH]c2c1)c1ccco1`, the viability was 75.2%.
For `COC(=O)c1ccccc1NC(=O)CC(NCc1ccccc1)C(=O)O` (stereo not given) the value was 104%.
Take `CCOC(=O)c1oc2ccccc2c1CSc1nnnn1-c1ccc(OC)cc1`: the viability worked out at 75%.
Consider `CC1(C)CC(=O)C2=C(C1)OC(=O)C2(NC(=O)c1cccs1)C(F)(F)F` (stereo not given), for which the viability is 98%.
For `CCc1ccc(CNCc2cccnc2)cc1` the value was 92.4%; for `CCOC(=O)C1CCN(C(=O)C2CCN(S(=O)(=O)c3cc(Cl)ccc3Cl)CC2)CC1`, 89.4%.
To `Cc1cnc(-c2nnc(N(C)C(=O)C3CCOC3)s2)cn1` (stereo not given) belongs 101%.
For `CN1/C(=C\C(=O)C(F)F)C(C)(C)c2ccccc21`, the viability is 107%.
To `Nc1cc(CN2C(=O)c3ccccc3C2=O)cc(Cl)c1O` belongs 108%; to `COCc1nnc(NC(=O)CCCOc2ccccc2)s1`, 98.5%; to `CCCN(CCC)S(=O)(=O)c1ccc(NS(C)(=O)=O)cc1`, 105%.
To `Cc1nnc2n(-c3ccccc3)c(=O)c3c4c(sc3n12)CCCC4` belongs 85.6%.
On to `COC(=O)c1ccccc1NC(=O)C1CC(=O)N(c2ccc(F)cc2)C1` (stereo not given), for which the viability is 96%.
On to `O=C(CCc1ccccc1)Nc1ccncc1`, for which the viability came to 97.8%.
With `CN(CC(=O)Nc1nccs1)S(=O)(=O)c1ccc(F)cc1`, the viability stood at 95.2%.
Consider `COc1cccc(-c2nc(CSCC(=O)N3CCc4ccccc43)c(C)o2)c1`, for which the viability was found to be 87.1%.
For the compound `CCCC(=O)Nc1nnc(CC(=O)OCC)s1`, the viability came out at 88.1%.
For `COc1ccc(N2CCN(C(c3cccs3)C(C)NC(=O)c3ccco3)CC2)cc1` (stereo not given), the viability stood at 86.3%.
On to `O=C(CSc1ncccn1)NCc1ccccc1`, for which the viability came out at 105%.
As for `Cc1ccc(-c2[nH]nc3c2C(c2ccc(OC(=O)N4CCOCC4)cc2)C(C#N)=C(N)O3)cc1` (stereo not given), the viability is 85.5%.
Take `O=C(Nc1ccccc1)N(O)c1ccc(Cl)cc1`: the viability was determined as 89.7%.
For the compound `CCCCCC(=O)N1CC2(CC)CN(C(=O)CCCCC)CC(CC)(C1)C2=O`, the viability was found to be 83.3%.
To `Cc1cc(NC(=O)C23CCC(C)(c4nc5cc(Cl)c(Cl)cc5nc42)C3(C)C)no1` (stereo not given) belongs 91.6%; to `CCOC(=O)CSc1nnc(Cn2nnc(-c3ccccc3)n2)n1CC`, 90.7%; to `O=C(COC(=O)c1ccc(Br)o1)Nc1ccc(S(=O)(=O)N2CCCC2)cc1`, 95.6%.
To `Cc1cccc(-n2c(O)c(C=Nc3ccccc3N)c(=O)[nH]c2=O)c1` belongs 10.1%; to `Cn1c(-c2ccccc2)cc(=O)c2ccccc21`, 96.6%; to `COc1cc(S(=O)(=O)NC2CCCCC2)ccc1Cl`, 92.7%.
Regarding `c1ccc(Cn2nnnc2CN2CCN(c3ncccn3)CC2)cc1`, the viability is 100%.
In the case of `CS(=O)(=O)N(CC(=O)O)c1cccc(Cl)c1`, the viability turned out to be 95.7%.
Regarding `O=S1(=O)CC(N2CCOCC2)c2ccccc21` (stereo not given), the viability came to 103%.
With `C=CCn1cc(C(=O)NCCOC)c(=O)c2cc(S(=O)(=O)N(CC)CC)ccc21`, the viability turned out to be 83.1%.
Turning to `Cc1ccc(C(=O)OCC(=O)c2ccc(Cl)s2)s1`, the viability is 97.4%.
For the compound `CCOC(=O)/N=C(/NC(=O)Nc1ccc(C(=O)OCC)cc1)OC`, the viability was found to be 96.5%.

What is called viability is a read-out of living cells in per cent, often relative to untreated cells.
